Screen size: about 48,000 compounds; about 13,000 (27%) showed an effect of 50% or more. The list shows a part of the results.
system: Wolbachia pipientis; assay: Anti-Wolbachia Cell-Based Screen; format: functional; set-up: scale not given: in the data most compounds retested in dose-response had high values; conditions: 5 µM

SMILES	Percent Effect
COc1cccc(S(=O)(=O)N2CCn3cnc(COCC4CC4)c3C2)c1	-6.989%
O=C(O)C(F)(F)F.O=C([C@@H]1COC[C@H]2CN(C3CCCC3)C[C@H]21)N1CCCO1	17.11%
CS(=O)(=O)N1CC[C@H]2OCC[C@@]2(C(=O)NCC2CC2)C1	83.9%
COc1ncccc1NC(=O)N1CCC(CN2CCOCC2)CC1	40.61%
Cc1cccn2c(CNC(C)CCc3ccc(O)cc3)cnc12 (centres undefined)	-2.833%
O=C(O)C(F)(F)F.O=C([C@@H]1C[C@@H]2CCN(C3CCOCC3)C[C@H]2O1)N1CCOCC1	89.37%
N#CCCCS(=O)(=O)NC1(c2ccc(F)cc2)CC1	94.21%
CC(C)CN1Cc2c(C(=O)NC3CC3)ncn2-c2ccccc2S1(=O)=O	24.74%
COc1ccccc1CCNS(=O)(=O)N1CCOCC1	112%
CC1=N[C@@]2(CC[C@@H]3CN(CC4CC4)C[C@@H]32)C(=O)N1CC1CC1.O=C(O)C(F)(F)F	106.2%
CC(=O)N1CC2(CCN(S(=O)(=O)N(C)C)CC2)C2(CCNC2=O)C1 (centres undefined)	-32.61%
Cc1cc(C)c2c(c1)NC(=O)C2CC(=O)O (centres undefined)	18.62%
CNC(=O)c1cnc(/C=C/c2ccc(OC)c(O)c2)s1	-1.59%
COc1ccc(F)cc1-c1ccccc1CC1(C(=O)O)CCOCC1	118.1%
CC(=O)NCCc1ncnn1-c1ccc(F)c(Cl)c1	-4.574%
Cc1ccc(N(C)S(=O)(=O)c2cc(C(=O)O)cs2)cc1	139%
c1cc2c(cc1CN1CCC(Cc3noc(C4CC4)n3)CC1)OCCO2	75.34%
Cc1ccccc1Cc1cnc(NC(=O)C2CNC(=O)N2)s1 (centres undefined)	1.413%
COc1cc(C(=O)NCCc2ccc(OC)c(OC)c2)on1	-10.92%
O=C(NC1CCC1)[C@@H]1CCO[C@@H]2CCN(C3CCCC3)C[C@@H]21.O=C(O)C(F)(F)F	-2.811%

SMILES	Percent Effect
Cc1n[nH]c(C)c1CCC(=O)N1CCc2c(nc[nH]c2=O)C1	106.7%
COCc1cccc(NS(=O)(=O)c2cc(C(=O)O)cs2)c1	-2.674%
CCN(Cc1cccc(C)c1)Cc1nc2c(cnn2C)c(=O)[nH]1	145.1%
Cc1cccc(-c2noc(CN3CCCC(Cn4cncn4)C3)n2)c1 (centres undefined)	6.393%
CC[C@@]1(O)CCN(C(=O)CCc2cnn(C)c2)C[C@H]1O	-7.505%
CN(CCC(F)(F)F)C(=O)C1CCCN1C(=O)OC(C)(C)C (centres undefined)	12.15%
CCCN(CCC)C(=O)c1sc(C)nc1C	-0.04444%
Cc1nc(CN(C)C2CCN(CCCc3ccccc3)C2)no1 (centres undefined)	119.3%
CN(C)C(=O)[C@@H]1C[C@@H]2CCN(C3CCOCC3)C[C@@H]2O1	104.3%
CCC(CC)(CC(=O)OC)NC(=O)Nc1nnc(-c2ccccn2)s1	-2.114%
CCOC(=O)C1(Cc2cccc(OC)c2)CCCN(Cc2ncc[nH]2)C1 (centres undefined)	25.22%
CC(=O)N1C[C@H]2C3(CCN(S(C)(=O)=O)CC3)CC[C@@]2(C(=O)N(C)C)C1	-15.61%
Cc1ccc2c(c1)c(CNC(C)Cn1nc(C)cc1C)nn2C (centres undefined)	8.057%
CN(Cc1cncnc1)[C@H]1CN(C(=O)c2ccco2)[C@@H]2CCCO[C@@H]21	83.44%
CC(C)NC(=O)N1CCC2(CC1)CN(C(=O)NC(C)C)CCO2	117%
Cc1ccc(OC2CCN(C(=O)Cc3c(C)[nH]c(=O)[nH]c3=O)CC2)cc1	33.83%
COc1ccc2cccc(CC(=O)NCc3nccc(N)n3)c2c1	-13.23%
COc1cccc(-n2c(C)cc(C(=O)O)c2C)c1	1.282%
O=C(O)C(F)(F)F.O=C([C@H]1C[C@@H]2CCN(C3CCOCC3)C[C@@H]2O1)N1CCOCC1	-5.423%
O=C(O)C(F)(F)F.c1ccc(OCc2noc3c2CN(c2ncccn2)CC3)nc1	2.544%

SMILES	Percent Effect
COCc1ccc(C(=O)N2CCN(CC(C)O)CC2)cc1 (centres undefined)	108.5%
Cc1cc(NC(=O)Cc2ccccc2O)c[nH]c1=O	7.885%
O=C(O)C(F)(F)F.O=C([C@@H]1COC[C@H]2CN(CC3CC3)C[C@H]21)N1CCC(F)CC1	-0.2992%
O=C(CN1CCCC1Cn1cccn1)NC1CCOCC1 (centres undefined)	-8.305%
CN(C)C(C(=O)NCC1(N(C)C)CCOCC1)c1ccccc1F (centres undefined)	-12.63%
CS(=O)(=O)Cc1ccccc1NCc1cc(Cl)ccc1Cl	3.453%
Cc1cnn(CC2CCCCN2Cc2cc(C)on2)c1 (centres undefined)	27.16%
CCc1ccc(CN2CCN(c3ncc(Cl)cn3)CC2)nc1	-9.614%
COc1ccc(F)cc1C[S+]([O-])CC(=O)NCc1ccccc1 (centres undefined)	-20.74%
CC(C)CS(=O)(=O)N1C[C@H]2C[C@H](C(=O)N(C)C)[C@@H](C1)O2	117.8%
COc1ccccc1NC(=O)CC(C)NCc1scnc1C (centres undefined)	-14.83%
CCS(=O)(=O)N1CC(=O)N(CCOc2ccccc2)CC(O)C1 (centres undefined)	118.2%
CCc1cnc(NCC(C)Oc2cccnc2)nc1 (centres undefined)	7.623%
CN(C)CC(=O)N1CCCC1c1cncc(Oc2ccc(F)cc2)n1 (centres undefined)	102.5%
COCCN1C(=O)CO[C@@H]2CN(S(=O)(=O)c3ccccc3)C[C@H]21	3.273%
CNC(=O)c1cccc(CC2COCCN(Cc3ccsc3)C2)n1 (centres undefined)	152.2%
CN1C(=O)[C@H]2CC[C@@H]1CN(Cc1cccc(OCc3ccccn3)c1)C2	-0.7428%
CN1N=C(C(=O)N2CCCC(CCc3cccc(F)c3)C2)CCC1=O (centres undefined)	-39.97%
CCC1=N[C@@]2(CC[C@@H]3CN(C(=O)NCC(C)C)C[C@@H]32)C(=O)N1CC1CC1	11.23%

Source: ChEMBL document CHEMBL3988442, “University of Dundee, Small-Polar-MMV Screening Library” (2021)
